Screening results (PubChem)
MsrA inhibitor – bovine MsrA enzyme inhibitors, primary screen, biochemical, absorbance, HTS; Methionine sulfoxide reductase A (Bos taurus); purified bovine MsrA, absorbance read-out; inhibition, % at 15.5 µM; 0.75% of 360,000 active; AID 651718, 2012;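 note: 0% = vehicle wells with enzyme and 100% = reference inhibitor wells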
HGIII-sPLA2 inh – human group III sPLA2 inhibitors, primary screen, biochemical, QFRET, BODIPY PC-A2 liposome substrate | Group 3 secretory phospholipase A2 (Homo sapiens), Q9NZ20 | QFRET BODIPY PC-A2 liposome hydrolysis, fluorescence | 0.56% of 370,000 active | inhibition, % at 12.2 µM | AID 743126, 2013;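 active = inhibition above mean plus 3 SD of compounds lying within the high and low control bounds, cut at about 19% in these data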;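 note: 0% = median of test compound wells and 100% = no enzyme DMSO wells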
Target sequence (Q9NZ20 whole entry, looked up): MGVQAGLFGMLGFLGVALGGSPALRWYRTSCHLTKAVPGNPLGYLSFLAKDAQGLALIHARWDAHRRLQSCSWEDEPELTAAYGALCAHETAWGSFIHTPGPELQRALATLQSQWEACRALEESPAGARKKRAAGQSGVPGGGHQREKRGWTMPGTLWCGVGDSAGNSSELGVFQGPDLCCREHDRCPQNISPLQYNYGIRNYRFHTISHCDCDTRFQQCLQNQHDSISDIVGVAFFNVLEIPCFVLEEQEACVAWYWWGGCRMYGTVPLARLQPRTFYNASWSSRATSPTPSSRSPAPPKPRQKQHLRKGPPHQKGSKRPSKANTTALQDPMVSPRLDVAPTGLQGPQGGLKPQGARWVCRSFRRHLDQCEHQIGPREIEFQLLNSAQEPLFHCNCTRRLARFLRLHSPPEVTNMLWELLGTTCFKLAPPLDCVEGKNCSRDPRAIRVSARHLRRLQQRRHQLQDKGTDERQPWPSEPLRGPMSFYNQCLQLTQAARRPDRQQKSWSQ
bovine MsrA act – bovine MsrA enzyme activators, primary screen, biochemical, absorbance, HTS. Methionine sulfoxide reductase A (Bos taurus). purified bovine MsrA, absorbance read-out. activation, % at 10.6 µM. 0.3% of 360,000 active. AID 602163, 2012; in the data active = activation above about 7.5%;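 note: 0% = vehicle and 100% = reference activator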
rCAG RNA binder – binders of r(CAG) RNA repeats, primary screen, biochemical, fluorescence. r(CAG) RNA repeat, TO-PRO-1 dye displacement fluorescence. inhibition, % at 3 µM. AID 651821, 2012. 1.3% of 370,000 active;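 active = inhibition above the plate cutoff, the mean of all test compounds on that plate plus 3 SD, cut at about 35% in these data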;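 note: 0% = DMSO alone and 100% = 100 µM mitoxantrone as full dye displacement; higher means more dye released from RNA so lower well fluorescence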
MsrA conf – bovine MsrA inhibitors, retest, confirmation, biochemical, absorbance, HTS; AID 651822, 2012; inhibition, % at 15.5 µM; shares compounds with MsrA inhibitor; 41% of 2,300 active; purified bovine MsrA, absorbance read-out;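 note: coupled to thioredoxin reductase with NADPH and selenocystamine and DMSO as substrate; 0% = vehicle only and 100% = full effect of reference inhibitor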
rCAG binder conf – small molecules binding CAG repeat RNA – biochemical, fluorescence, confirmation; inhibition, % at 3 µM; r(CAG) RNA repeat, TO-PRO-1 dye displacement fluorescence; shares compounds with rCAG RNA binder; 70% of 4,300 active;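 active = inhibition above a per-plate cutoff, the mean inhibition of sample wells plus 3 SD, cut at about 35% in these data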;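 note: loss of TO-PRO-1 fluorescence as compound displaces dye from 1x1 AA loop RNA; 0% = DMSO only wells and 100% = 100 µM mitoxantrone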
DNA CAG counter – displacement of TO-PRO-1 from CAG DNA duplex, counter-screen for rCAG RNA repeat binder project, biochemical, fluorescence, TO-PRO-1 dye, d(CAG) DNA oligo; shares compounds with rCAG RNA binder; d(CAG) DNA oligo TO-PRO-1 dye displacement; inhibition, % at 3 µM; 94% of 4,300 active;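 active = inhibition above its plate's cutoff, the mean test-well inhibition plus 3 SD, cut at about 4.8% in these data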;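 note: 0% = DNA dye mix with DMSO and 100% = 100 µM mitoxantrone; hits displace the dye from DNA and so lower well fluorescence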
hGIII sPLA2 conf – human group III sPLA2 inhibitors, confirmation, biochemical, QFRET, triplicate; 34% of 2,000 active; shares compounds with HGIII-sPLA2 inh; recombinant hGIII-sPLA2, BODIPY PC-A2 QFRET fluorescence; AID 743280, 2014; inhibition, % at 12.2 µM;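 active = mean inhibition across triplicates above the hit cutoff set in the earlier primary screen, cut at about 19% in these data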;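 note: 0% = enzyme with DMSO and 100% = DMSO wells lacking enzyme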
535nm interf – 535nm fluorescence optical interference, confirmation, artefact control for HGIII-sPLA2 inhibitor project, biochemical, QFRET | BODIPY FL product fluorescence interference | 8.5% of 2,000 active | shares compounds with HGIII-sPLA2 inh | inhibition, % at 12.2 µM;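 active = average inhibition above the solvent-only control mean plus 3 SD, cut at about 6% in these data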;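 note: 0% = DMSO with substrate plus product and 100% = DMSO with substrate alone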
An asterisk follows results filed as active; nt = no result given. Most compounds without a hit are left out; they make up all but 2.8% or so of the library. Cut-off read from the data, not from the text of the source, unless noted: active = inhibition above about 4.5%; inactive = the rest.

SMILES	MsrA inhibitor	HGIII-sPLA2 inh	bovine MsrA act	rCAG RNA binder	MsrA conf	rCAG binder conf	DNA CAG counter	others
Cc1cc(=O)c2c(C)ccc(C)c2[nH]1	1	0	3	-1	nt	nt	nt
Nc1nc(=S)c2ncn(C3CCCC3)c2[nH]1	5.0*	7	2	-1	4	nt	nt
CCN(CC)c1ccc(/C=N/NC(=O)CNC(=O)C2COc3ccccc3O2)c(O)c1 (configuration not stated)	5.2*	5	-10	6	3	nt	nt
CCOC(=O)C1CCN(CC(=O)c2ccc(O)c(C)c2O)CC1	4.7*	5	-9	6	4	nt	nt
COc1ccc(/C=C/C(=O)Nc2ccc(OC)cc2[N+](=O)[O-])cc1	0	3	-7	0	nt	nt	nt
CCN(CC)CCn1c(-c2ccccc2)nc(=S)c2c1CC(C)(C)OC2	6.3*	21*	-6	3	4	nt	nt	hGIII sPLA2 conf=0;535nm interf=-1
O=C(O)CN=C1CC(c2ccccc2)CC(=O)/C1=C(/O)CCCN1C(=O)c2ccccc2C1=O (configuration not stated)	1	6	-7	5	nt	nt	nt
COc1ccc(-c2nc3ccc(Br)cn3c2Cc2ccccc2C(F)(F)F)cc1OC	0	-7	-3	43*	nt	19	4.8*
O=[N+]([O-])c1cc([N+](=O)[O-])c2n[nH]c(-c3ccccc3)c2c1	5.2*	4	-2	-1	5	nt	nt
COc1cc(/C=N/N=C(\N)c2nonc2N)ccc1O	5.5*	25*	-6	0	4	nt	nt	hGIII sPLA2 conf=1;535nm interf=-7
CCCC[n+]1ccc(-c2nc3ccc([N+](=O)[O-])cc3[nH]2)cc1	4.8*	-1	0	2	4	nt	nt
Cc1cccc(C)c1-n1cccc1/C=C1/C(=N)N2C(=NC1=O)SN=C2S(C)(=O)=O	7.4*	-58	-8	88*	5.8*	85*	59*
CC(C)Nc1nc(NC(N)=S)nc(NC(C)(C)C)n1	0	12	-5	0	nt	nt	nt
O=C1c2cccc3cc([N+](=O)[O-])cc(c23)C(=O)N1/N=C/c1ccc(O)cc1O	4.7*	-3	-5	2	2	nt	nt
CCOc1ccccc1Nc1cc2n(c(=O)n1)CCc1cc(OC)c(OC)cc1-2	6.9*	82*	-1	-4	4	nt	nt	hGIII sPLA2 conf=5;535nm interf=-16
NC(=O)CC(NC(=O)Cc1cccc2ccccc12)c1ccc(NCCOc2ccccc2)c([N+](=O)[O-])c1 (configuration not stated)	1	-9	-8	16	nt	nt	nt
COc1cc(Br)c(/C=C/c2ccc3cccc(O)c3n2)cc1OC	0	-3	-3	14	nt	nt	nt
CCN(CC)c1ccc(/C=N/NC(=O)Cc2nnc(NC(=O)Nc3ccccc3)s2)cc1	5.5*	-48	-8	60*	4	40*	27*
CCN(CC)CCCOC(=O)C(c1ccccc1)c1ccccc1	1	9	-2	-10	nt	nt	nt
O=C(O)COc1ccccc1/C=N/Nc1ccc(S(=O)(=O)N2CCOCC2)cc1[N+](=O)[O-]	4.9*	-4	-5	52*	4	39*	9.3*
Cc1ccc(N/N=C(\C#N)C(=N)N2CCOCC2)cc1	2	0	-3	0	nt	nt	nt
O=C(N/N=C/c1ccc[nH]1)c1cccc(Br)c1	4.7*	-4	-1	1	4	nt	nt
S=C(c1ccc2c(c1)OCO2)N1CCN(c2cccc(Cl)c2)CC1	0	11	-3	2	nt	nt	nt
CN1c2ccccc2C(O)=C(C(=S)Nc2ccc(F)c(Cl)c2)S1(=O)=O	4.9*	-9	-9	82*	4	72*	32*
O=C(N/N=C/C(Cl)=C/c1ccc([N+](=O)[O-])cc1)C(=O)Nc1ccccc1C(=O)O	7.5*	-4	-4	52*	3	46*	19*
SMILES	MsrA inhibitor	HGIII-sPLA2 inh	bovine MsrA act	rCAG RNA binder	MsrA conf	rCAG binder conf	DNA CAG counter	others
Nc1nonc1C(=O)N/N=C/c1ccc(-c2ccc(Cl)c(C(=O)O)c2)o1	4	-3	-6	4	nt	nt	nt
CC[C@@H]1C=C(C(=O)O)[C@H](c2ccc(C#N)cc2)N1S(=O)(=O)c1ccc(C)cc1	1	10	-2	12	nt	nt	nt
COc1ccc(N2CCN(c3nc(NC(C)(C)C)nc(N4CCCCC4)n3)CC2)cc1	-1	2	4	2	nt	nt	nt
O=C(N/N=C/c1ccccc1O)C1CC(=O)N(c2ccc(F)cc2)C1 (configuration not stated)	0	-4	-4	2	nt	nt	nt
Cc1cc(=O)oc2c(C(=O)/C=C/c3ccccc3)c(O)ccc12	-1	3	-4	8	nt	nt	nt
O=C(COC(=O)c1ccccc1C(=O)c1ccc(Cl)cc1)NC(c1ccccc1)c1ccccc1	0	13	-11	24	nt	nt	nt
COc1cccc(Nc2nc3ccccc3n3nnnc23)c1	8.8*	-6	-2	10	7.9*	nt	nt
Cc1cc(C)c(S(=O)(=O)NC2CCN(Cc3ccccc3)CC2)c(C)c1	0	-36	-2	-8	nt	nt	nt
